Measurements from PubChem BioAssay AID1421 (Emory University Molecular Libraries Screening Center, 2008).
Out of some 1,300 compounds screened, about 140 (11%) were called active. How the calls were made is not given here. The list is a sample of the results. Results with a measured potency or affinity are listed apart.

Biological target: Prostaglandin E2 receptor EP2 subtype (Homo sapiens) (UniProt P43116)
Assay: compounds shifting PGE2 potency at EP2 – cell-based, human EP2, PGE2 EC50 shift, dose response (AID 1421)
Conditions: EP2-expressing cells, PGE2 EC50 shift by compound; at 20 µM

Sequence of Prostaglandin E2 receptor EP2 subtype (Homo sapiens) (P43116 whole entry, looked up): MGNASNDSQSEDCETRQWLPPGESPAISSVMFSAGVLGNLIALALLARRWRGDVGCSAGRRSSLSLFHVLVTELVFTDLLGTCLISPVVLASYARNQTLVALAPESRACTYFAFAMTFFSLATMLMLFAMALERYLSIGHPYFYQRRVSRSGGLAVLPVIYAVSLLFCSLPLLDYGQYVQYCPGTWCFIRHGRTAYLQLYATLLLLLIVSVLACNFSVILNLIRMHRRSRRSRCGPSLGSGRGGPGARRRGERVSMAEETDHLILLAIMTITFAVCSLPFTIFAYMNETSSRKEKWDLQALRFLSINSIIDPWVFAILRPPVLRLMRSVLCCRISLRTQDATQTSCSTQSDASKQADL

PGE2 EC50 with compound, inactive:
CC(=O)N1N=C2/C(=C/c3ccccc3)CCCC2C1c1ccccc1 (stereo not drawn) 0.44 nM
CCN=C1S/C(=C\c2ccc(O)c(OCC)c2)C(=O)N1CC 0.39 nM
CCCCOP(=O)(OCCCC)C(Nc1ccccc1)c1ccc2c(c1)OCO2 (stereo not drawn) 0.36 nM
CC(C)N(CCNC(=O)c1oc(=O)c2ccccc2c1-c1ccccc1)Cc1ccco1 0.81 nM
Oc1ccc(/C=N/N(Cc2ccccc2)c2ccccc2)cc1 0.73 nM
C/C(=N\N(Cc1ccccc1)c1ccccc1)c1cccnc1 0.37 nM
c1ccc(-c2ccccc2-c2nc(-c3cccnc3)no2)cc1 0.05 nM
Cc1scc(-c2n[nH]c(=S)n2Cc2ccccc2)c1C 0.54 nM
COc1ccc(N2CCN(c3nc4c(c(=O)n(C)c(=O)n4C)n3Cc3ccccc3)CC2)cc1 0.9 nM
Cc1cc(NC(=O)C2=C(O)c3ccccc3S(=O)(=O)N2C)no1 0.77 nM
Cc1ccccc1NC1=C(C(=O)c2ccccc2)N(C)S(=O)(=O)c2ccccc21 0.78 nM
CCOC(=O)CC(=O)CSc1nc(-c2ccc3c(c2)OCO3)cc(C(F)(F)F)c1C#N 1.22 nM
Cc1noc(C)c1CSc1nc2ccccc2c(=O)n1-c1ccc(Cl)cc1 0.51 nM
Cc1noc(C)c1CSc1nc2ccccc2c(=O)n1-c1ccc(F)cc1F 0.51 nM
CSc1nc(Oc2ccccc2)c2sccc2n1 0.62 nM
CCOC(=O)n1c(=O)n(Cc2ccc(Cl)c(Cl)c2)c2ccccc21 0.31 nM
COC(=O)c1cc(Br)c(=O)n(-c2nccs2)c1 17 nM
C=C(C)COc1ccc2c(c1)CC[C@@H]1[C@H]3C/C(=N/O)C(=O)[C@]3(C)CC[C@@H]21 0.41 nM
Cc1cccc(OC(=O)c2sc(Cl)nc2C)c1 0.61 nM
Cc1noc(C)c1CSc1ncnc2sc(C)c(C)c12 0.35 nM
O=C(Nc1ccc2c(c1)OCO2)c1cccc2c1C(=O)N(C1CCCCC1)C2 0.58 nM
CCOP(=O)(OCC)c1nc(-c2cccc3ccccc23)oc1N1CCCCC1 0.42 nM
CCc1nc(N2CCC(C)CC2)c2oc3ccccc3c2n1 0.32 nM
O=C(c1ccc2c(c1)OCO2)N(Cc1cccs1)C1(C(=O)NC2CCCCC2)CCCCC1 0.42 nM
O=C(COc1ccc(Br)cc1)Nc1ccc(-c2nnc(-c3ccco3)o2)cc1 0.53 nM
Cc1ccc2nc(N3CCC(C(=O)O)CC3)nc(-c3ccccc3)c2c1 0.5 nM
Cc1ccc(-n2c(Cc3cccc4ccccc34)n[nH]c2=S)c(C)c1 0.39 nM
CN(C)Cc1ccccc1Sc1cccc2ccccc12 0.37 nM
Cc1ccnc(SCC(=O)n2c3c(c4ccccc42)CC(C)CC3)n1 (stereo not drawn) 0.26 nM
COc1ccccc1-c1nnc(SCC(=O)c2ccc(C3CCCCC3)cc2)n1Cc1ccco1 0.46 nM
O=C(CN1CCN(Cc2ccccc2)CC1)Nc1ccccc1-c1ccccc1 0.83 nM
CCOC(=O)C1=NN(c2cccc(C)c2)C2(S1)SC(C(C)=O)=C(C)N2c1ccccc1 (stereo not drawn) 0.51 nM
Cc1ccccc1-n1c(Cn2c(=O)sc3ccccc32)nnc1SCC(=O)N1CCCC1 0.82 nM
Cc1cc(C)c2nc(N3CCCN(C(=O)c4ccco4)CC3)c(C#N)cc2c1 0.66 nM
COc1ccc(C2CC(c3cccs3)=NN2C(=O)c2ccc(Br)o2)cc1 (stereo not drawn) 0.71 nM
O=C1C2C3c4ccccc4C(c4ccccc43)C2c2nc3ccccc3n21 (stereo not drawn) 0.5 nM
COc1cc(C)c(NC(c2ccccc2)c2ccccc2)cc1OC 0.74 nM
c1ccc(-c2csc3ncnc(N4CCc5ccccc5C4)c23)cc1 0.28 nM
CCOC(=O)C(Cc1ccccc1)(NC(C)=O)C(=O)OCC 1.39 nM
O=C(O)CCCCCCCCCCCc1ccccc1 0.7 nM
O=c1c(O)c(-c2ccccc2)oc2ccc3occc3c12 0.43 nM
CCCCc1n[nH]c(=S)n1Cc1ccc(Cl)cc1 0.62 nM
CCCCc1ccc(-n2c(Cc3cccs3)n[nH]c2=S)cc1 0.6 nM
Cc1onc(-c2ccccc2)c1C(=O)N(Cc1ccco1)Cc1cccs1 0.49 nM
Cc1sc2ncnc(N(C)Cc3cccs3)c2c1C 0.78 nM
COc1cccc2[nH]c3c(N4CCCCC4)ncnc3c12 54.6 nM
O=C(c1cc2sccc2n1Cc1ccc(F)cc1)N1CCCc2ccccc21 0.27 nM
Cc1ccc(-c2nc3ccccc3nc2Cl)cc1 0.45 nM
CCOC(=O)c1c(NC(=O)CSC(=S)N(C)C)sc(C)c1C 0.55 nM
CCCOP(=O)(OCCC)C(Nc1cccc(C(F)(F)F)c1)c1ccc(C)cc1 (stereo not drawn) 0.23 nM
CCOP(=O)(OCC)c1nc(-c2cccc3ccccc23)oc1NCc1ccccc1 0.31 nM
CCOP(=O)(OCC)c1nc(-c2cccc3ccccc23)oc1NCCc1ccc(OC)cc1 0.72 nM
CCOC(=O)c1c(NC(=O)CN2C(=O)NC3(CCCCCC3)C2=O)sc(C)c1-c1ccc(C)cc1 0.74 nM
CCOP(=O)(OCC)c1nc(-c2ccc(C)cc2)oc1NCc1ccccc1 0.46 nM
Cc1ccccc1Nc1c(-c2ccccn2)nc2ccccn12 0.67 nM
COC(=O)c1cc2ccsc2n1Cc1ccccc1F 0.49 nM
CSc1nc(Sc2ccccc2Cl)c2ccccc2n1 0.41 nM
CCOC(=O)c1ccccc1NC(=O)CSc1ncc(C(=O)OCC)c(N)n1 0.55 nM
Cc1ccc(S(=O)(=O)n2c3ccc(F)cc3c3nc(C)sc32)cc1 0.2 nM
C=CCn1c(SCC(N)=O)nc(C)cc1=O 0.82 nM
C=CCn1c(SCc2c(C)noc2C)nc2sc(C)c(C)c2c1=O 0.57 nM
CC(=O)Nc1ccc(C2=NN(c3ccccc3)C(c3cccs3)C2)cc1 (stereo not drawn) 0.32 nM
CCCCCn1c(CN2CCN(c3cc(Cl)ccc3C)CC2)nc2c1c(=O)[nH]c(=O)n2C 1.94 nM
Brc1ccc(Cn2c(-c3cncs3)nc3ccccc32)cc1 0.43 nM
CCn1c2ccccc2c2cc(/C=N/n3c(C)nnc3C)ccc21 0.04 nM
Cc1ccccc1OCc1nc2ccccc2c(=O)n1/N=C/c1ccco1 0.61 nM
CN(c1ccccc1)C1CCCCC1NS(=O)(=O)c1ccc(Cl)cc1 (stereo not drawn) 0.38 nM
N#CCSc1nc2c(c(C3CC=CCC3)c1C#N)CCC2 (stereo not drawn) 0.5 nM
CSc1ccccc1NC(=O)COc1ccc(Cl)cc1C 0.35 nM
CN(CC(=O)Nc1ccccc1-c1ccccc1)Cc1ccccc1Cl 0.6 nM
C(=N\N1CCN(C2c3ccccc3-c3ccccc32)CC1)/c1cccnc1 0.43 nM
COC(=O)c1c(NC(NC(=O)C(C)C)C(Cl)(Cl)Cl)sc2c1CCCC2 (stereo not drawn) 0.51 nM
O=C(O)CSc1cc(-c2ccccc2)nc2ccccc12 1.19 nM
N/C(CSc1nc(-c2ccccc2)c(-c2ccccc2)o1)=N\O 0.37 nM
C=CCC(=O)OCCCCCCOc1ccc(C(=O)O)cc1 0.73 nM
CC(C)Oc1ccc(/C=C(/NC(=O)c2ccccc2)C(=O)NCCC(=O)O)cc1 0.98 nM
Cc1ccc(C(=O)OCC(=O)Nc2ccccc2Sc2ccccc2)cc1C 0.26 nM
CN(/N=C/C=C/c1ccccc1)C1=NS(=O)(=O)c2ccccc21 0.14 nM
CCC(C)(C)n1nnnc1C(c1ccncc1)N1CCC(Cc2ccccc2)CC1 (stereo not drawn) 1.27 nM
CC1(c2cc([N+](=O)[O-])cc([N+](=O)[O-])c2)CC(C)(C)N(C(=O)c2ccccc2)c2ccccc21 (stereo not drawn) 0.35 nM
CC1=CC(C)(C)N(S(=O)(=O)c2ccc(C)cc2)c2cc(C)ccc21 0.39 nM
CCOP(=O)(OCC)c1nc(-c2ccccc2)oc1NCc1ccccc1 0.36 nM
O=C(O)c1cccc(NN=C2c3ccccc3-c3ccccc32)c1 0.74 nM
O=c1c2oc3ccccc3c2[nH]c(=S)n1-c1ccccc1 1.48 nM
CN=C1CC(SC)=C1c1ccc(C)cc1 2.68 nM
Cc1cc(O)c(C=O)c2c1C(=O)Oc1c(C)c(O)c3c(c1O2)C(O)OC3=O (stereo not drawn) 0.42 nM
O=C(NNc1ccc([N+](=O)[O-])cc1[N+](=O)[O-])C1C2CCCCC21 (stereo not drawn) 1.49 nM
CCOC(=O)C1=C(C)N(C)C(C)=C(C(=O)OCC)C1c1ccsc1 0.71 nM
FC(F)(F)c1cccc(-c2cc3ccccc3nc2N2CCCC2)c1 0.54 nM
O=C(Oc1ccc(-c2nccc(-c3ccccn3)n2)cc1)c1cccc(C(F)(F)F)c1 1.38 nM
CCCCOc1cc(C)nc(NCc2ccccc2)n1 0.31 nM
COc1cnc(SCc2c(Cl)cccc2Cl)nc1Cl 0.18 nM
COC(=O)CSc1nc2c(c(C3CC=CCC3)c1C#N)CCC2 (stereo not drawn) 0.61 nM
